Data taken from PubChem BioAssay (NCATS).
“And” between values parts separate entries of the source, which are not always exact repeats. Equal entries are not always repeated. Results filed as inconclusive are left out. The source holds several records for some structures; these can differ, active in one and inactive in another. The source made the active and inactive calls. Unless noted, the call rests on the fitted dose curve; in most records, active means well fitted curve in the direction sought with a large enough effect; inconclusive means small, poorly fitted or top-dose-only effect, or another doubt; inactive means no such curve, though single readings can be large; an effect the other way counts as inactive or inconclusive.

Tests used:
[1] = Cellular Toxicity (caspase-3) HepG2 (AID 654);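 further: cells exposed to compound for 16 hours before reading; 0% = DMSO alone and 100% = caspase signal from 100 µM tamoxifen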
How it was run: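 Luminescent Caspase-Glo 3/7 readout after 16 hr compound exposure of human hepatocellular carcinoma HepG2 cells at 37 °C; qHTS concentration-response, normalized DMSO = 0%, 100 uM tamoxifen = 100%; AC50 by standard Hill equation.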

[2] = Cellular Toxicity (caspase-3) Jurkat (AID 655);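 further: cells exposed to compound for 16 h at 37 °C before reading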; further: potency means the concentration at half of the fitted maximal effect
How it was run: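 Luminescent caspase-3/7 readout (aminoluciferin substrate cleavage) in human T-cell leukemia Jurkat cells after 16 hr compound exposure. Concentration-response normalized to DMSO and 100 uM tamoxifen; AC50 by standard Hill equation.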

[3] = Cellular Toxicity (caspase-3) HUV-EC-C (AID 656)
How it was run: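 Luminescent caspase-3/7 activation (aminoluciferin substrate cleavage) in HUV-EC-C cells after 16 hr compound exposure, 37°C. Signal normalized to DMSO basal and 100 uM tamoxifen as 100%; AC50 from concentration-response fitted with the Hill equation.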

[4] = Cellular Toxicity (caspase-3) SHSY5Y (AID 657);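 further: cells exposed to compound for 16 hours at 37 °C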
How it was run: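 Luminescent caspase-3/7 readout (aminoluciferin release) in SH-SY5Y cells after 16 h compound exposure in complete medium. Activity scaled between DMSO basal and 10 uM staurosporine as 100%; concentration-response fitted to Hill equation for AC50.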

[5] = Cellular Toxicity (caspase-3) BJ (AID 658);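 further: cells exposed to compound for 16 hours; 0% = DMSO basal and 100% = 10 µM staurosporine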
How it was run: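 Plated BJ cells (1000/well) rested 5 hr, received compound for 16 hr at 37 °C, then Caspase-Glo 3/7 reagent for 1 hr at room temperature before luminescence reading.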

[6] = Cellular Toxicity (caspase-3) MRC-5 (AID 659);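 further: 0% = DMSO basal and 100% = 10 µM staurosporine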
How it was run: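 Apoptosis readout in MRC-5 cells: luciferase light generated after caspase 3/7 cleaves a peptide-aminoluciferin substrate, measured post 16 hr compound incubation at 37 °C.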

[7] = Cellular Toxicity (caspase-3) Mesangial (AID 660);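 further: combined caspase 3 and 7 activity read by Caspase-Glo luminescence; cells exposed to compound for 16 h before the caspase read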
How it was run: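 Luminescent Caspase-Glo 3/7 readout (aminoluciferin substrate cleavage, 20 min RT) after 16 h compound exposure at 37 °C of normal human mesangial cells. Signal increase normalized between DMSO basal and 100 uM tamoxifen; Hill-equation AC50.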

[8] = Cellular Toxicity (caspase-3) SK-N-SH (AID 661);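 further: cells exposed to compound for 16 hours; 0% = DMSO basal and 100% = 10 µM staurosporine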
How it was run: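 Luminescent Caspase-Glo 3/7 read-out after 16 hr compound exposure of SK-N-SH neuroblastoma cells at 37 °C. Signal increase normalized to DMSO (basal) and 10 uM staurosporine (100%); AC50 from Hill equation fits of qHTS concentration-response data.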

[9] = Cellular Toxicity (caspase-3) Hek293 (AID 664); details: HEK293 caspase-3 activation, DMSO = 0%, 100 µM tamoxifen = 100%; at 92.2 µM (top of the series);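 further: cells exposed to compound for 16 h at 37 °C before readout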
How it was run: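 Luminescent Caspase-Glo 3/7 readout (aminoluciferin release) in HEK293 cells after 16 h compound treatment, 37 °C. Normalization: DMSO = basal, 100 uM tamoxifen = 100% stimulation. Concentration-response fitted with standard Hill equation for AC50.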

[10] = Cellular Toxicity (caspase-3) N2a (AID 665);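 further: compound exposure lasted 16 h at 37 °C before readout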
How it was run: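 Luminescent Caspase-Glo 3/7 readout in N2a mouse neuroblastoma cells after 16 h compound exposure at 37 °C. Signal scaled to DMSO (basal) and 10 uM staurosporine (100%). Concentration-response fitted with Hill equation for AC50.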

[11] = Cellular Toxicity (caspase-3) Renal Proximal Tubule (AID 667);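 further: cells exposed to compound for 16 hours at 37 °C before detection; 0% = DMSO basal and 100% = 10 µM staurosporine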
How it was run: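 Luminescent caspase 3/7 signal from peptide-aminoluciferin cleavage measures apoptosis in freshly isolated rat kidney proximal tubule cells after 16 h compound exposure. Concentration-response data are normalized to DMSO and 10 uM staurosporine, and AC50 values come from Hill equation fits.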

[12] = Confirmation and Secondary Assay for Modulators of Hemoglobin Beta Chain Splicing at IVS2 654 locus (AID 910);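 further: per-well total GFP intensity by laser scanning cytometry after 2-day treatment; % of control where 0% means no effect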
How it was run: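 HeLa cells stably carrying EGFP interrupted by mutant beta-globin IVS2-654 intron (CMV-driven) were treated with compound for 2 days at 37C; corrected splicing was scored as total peak GFP intensity per well (488 nm excitation, 500-520 nm emission).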

[13] = target: Guanine nucleotide-binding protein G(i) subunit alpha-1 (Homo sapiens) (UniProt P63096); assay: qHTS Assay for Inhibitors of RGS12 GoLoco Motif Activity (Green Fluorophore) (AID 879);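 further: 0% = labeled peptide with Gαi1 and full inhibition = labeled peptide alone without protein; negative values mean loss of peptide binding seen as reduced polarization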
Sequence of Guanine nucleotide-binding protein G(i) subunit alpha-1 (Homo sapiens) (P63096 whole entry, looked up): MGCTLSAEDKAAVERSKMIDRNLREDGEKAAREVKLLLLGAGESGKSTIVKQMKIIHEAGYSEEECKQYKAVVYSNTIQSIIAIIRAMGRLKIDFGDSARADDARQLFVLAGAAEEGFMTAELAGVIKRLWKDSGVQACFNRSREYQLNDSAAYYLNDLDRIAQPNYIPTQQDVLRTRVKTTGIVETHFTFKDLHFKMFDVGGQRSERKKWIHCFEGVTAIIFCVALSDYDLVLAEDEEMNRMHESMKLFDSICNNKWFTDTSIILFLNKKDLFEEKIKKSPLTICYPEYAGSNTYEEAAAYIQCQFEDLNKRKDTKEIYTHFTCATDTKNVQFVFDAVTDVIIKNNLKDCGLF
How it was run: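 A drop in FITC polarization marked displacement of the FITC-tagged RGS12 GoLoco peptide (10 nM) from Gαi1 (50 nM). Compounds were incubated 10 min at room temperature in Tris pH 7.5 buffer containing 150 mM NaCl, 0.1 mM GDP and 0.05% NP40; unlabeled peptide titration served as control.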

[14] = target: Cytochrome P450 3A4 (Homo sapiens) (UniProt P08684); assay: qHTS Assay for Activators of Cytochrome P450 3A4 (AID 885); further: nearly all actives have a fitted effect of over 65% in size
Sequence of Cytochrome P450 3A4 (Homo sapiens) (P08684 whole entry, looked up): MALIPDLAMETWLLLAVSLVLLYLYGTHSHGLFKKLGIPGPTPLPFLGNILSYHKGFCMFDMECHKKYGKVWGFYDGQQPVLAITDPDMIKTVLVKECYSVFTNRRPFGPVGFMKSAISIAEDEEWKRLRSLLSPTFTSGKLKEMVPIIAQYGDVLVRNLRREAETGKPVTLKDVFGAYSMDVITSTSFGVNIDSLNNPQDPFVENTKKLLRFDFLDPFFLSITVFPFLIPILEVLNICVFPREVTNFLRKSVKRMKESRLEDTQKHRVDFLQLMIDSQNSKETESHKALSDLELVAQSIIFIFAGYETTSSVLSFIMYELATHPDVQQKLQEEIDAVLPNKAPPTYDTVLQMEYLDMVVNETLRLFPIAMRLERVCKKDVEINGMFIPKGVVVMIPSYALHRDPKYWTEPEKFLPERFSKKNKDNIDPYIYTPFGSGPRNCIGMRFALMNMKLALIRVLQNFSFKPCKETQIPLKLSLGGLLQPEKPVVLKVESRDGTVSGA
How it was run: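 Luminescent readout of luciferin formed from 25 uM Luciferin-PPXE (KM level) by 20 nM CYP3A4 in 200 mM KPO4, with 60 min NADPH-driven reaction at room temperature after 10 min compound exposure. Ketoconazole (57 uM) defined 100% inhibition.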

[15] = target: Cytochrome P450 2C9 (Homo sapiens) (UniProt P11712); assay: qHTS Assay for Inhibitors and Substrates of Cytochrome P450 2C9 (AID 883); further: nearly all actives have a fitted effect of over 60% in size; further: potency means the concentration at half of the fitted maximal effect
Sequence of Cytochrome P450 2C9 (Homo sapiens) (P11712 whole entry, looked up): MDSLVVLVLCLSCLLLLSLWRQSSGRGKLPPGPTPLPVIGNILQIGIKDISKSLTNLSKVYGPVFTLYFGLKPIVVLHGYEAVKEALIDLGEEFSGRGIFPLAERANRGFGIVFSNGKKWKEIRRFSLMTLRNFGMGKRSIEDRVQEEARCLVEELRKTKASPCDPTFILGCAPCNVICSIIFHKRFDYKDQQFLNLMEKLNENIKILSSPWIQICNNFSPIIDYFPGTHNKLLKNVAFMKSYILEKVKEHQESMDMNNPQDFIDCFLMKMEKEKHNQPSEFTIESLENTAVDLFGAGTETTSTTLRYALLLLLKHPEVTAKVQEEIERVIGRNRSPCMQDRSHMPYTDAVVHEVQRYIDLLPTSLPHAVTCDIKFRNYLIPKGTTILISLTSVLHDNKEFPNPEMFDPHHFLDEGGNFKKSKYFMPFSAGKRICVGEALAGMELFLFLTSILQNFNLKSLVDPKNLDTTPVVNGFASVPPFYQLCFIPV
How it was run: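 Human CYP2C9 (10nM) hydroxylated Luciferin-H (100uM, at its KM) to luciferin in 25mM KPO4. Compound was preincubated 10 min at 37C, then NADPH regeneration started a 60 min reaction at 37C. Luminescence was read after detection reagent, normalized to 57uM sulphaphenazole.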

[16] = target: Cytochrome P450 2D6 (Homo sapiens) (UniProt P10635); assay: qHTS Assay for Inhibitors and Substrates of Cytochrome P450 2D6 (AID 891); further: nearly all actives have a fitted effect of over 60% in size; further: potency means the concentration at half of the fitted maximal effect
Sequence of Cytochrome P450 2D6 (Homo sapiens) (P10635 whole entry, looked up): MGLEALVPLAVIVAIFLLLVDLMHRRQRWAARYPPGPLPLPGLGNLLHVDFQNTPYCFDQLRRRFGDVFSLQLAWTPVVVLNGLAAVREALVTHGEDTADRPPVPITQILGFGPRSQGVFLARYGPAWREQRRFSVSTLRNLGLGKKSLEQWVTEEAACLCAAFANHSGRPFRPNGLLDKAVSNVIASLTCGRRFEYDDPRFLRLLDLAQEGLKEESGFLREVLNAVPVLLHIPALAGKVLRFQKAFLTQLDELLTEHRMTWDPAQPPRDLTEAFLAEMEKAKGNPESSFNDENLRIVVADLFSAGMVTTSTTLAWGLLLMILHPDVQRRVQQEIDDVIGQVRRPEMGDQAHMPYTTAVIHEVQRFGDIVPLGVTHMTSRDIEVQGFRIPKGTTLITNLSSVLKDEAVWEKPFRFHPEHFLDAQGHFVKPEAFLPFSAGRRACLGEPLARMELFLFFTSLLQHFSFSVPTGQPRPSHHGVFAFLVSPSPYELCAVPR
How it was run: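 Luminescent read-out of luciferin formed by 5 nM human CYP2D6 demethylating 30 uM Luciferin-ME EGE (Km level) over 60 min at room temperature after NADPH regeneration addition. Data normalized to full inhibition by 1.43 uM quinidine.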

[17] = qHTS Assay for Identification of Small Molecule Antagonists for NFkB Signaling Pathway (AID 895; active means well fitted inhibition curve with a large enough effect in the signal ratio, with a control signal flat, not every such curve was filed as active; the % refers to the signal ratio; further: potency means the concentration at half of the fitted maximal effect)
How it was run: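 NFkB-bla ME-180 cervical carcinoma cells with beta-lactamase reporter under NFkB response element; compounds added, then TNF alpha at 10 pM final (EC50), 5 h at 37 C. LiveBLAzer substrate 2 h, room temperature; emission 460/530 nm at 405 nm excitation.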

[18] = target: Cytochrome P450 2C19 (Homo sapiens) (UniProt P33261); assay: qHTS Assay for Inhibitors and Substrates of Cytochrome P450 2C19 (AID 899); further: nearly all actives have a fitted effect of over 60% in size; further: potency means the concentration at half of the fitted maximal effect
Sequence of Cytochrome P450 2C19 (Homo sapiens) (P33261 whole entry, looked up): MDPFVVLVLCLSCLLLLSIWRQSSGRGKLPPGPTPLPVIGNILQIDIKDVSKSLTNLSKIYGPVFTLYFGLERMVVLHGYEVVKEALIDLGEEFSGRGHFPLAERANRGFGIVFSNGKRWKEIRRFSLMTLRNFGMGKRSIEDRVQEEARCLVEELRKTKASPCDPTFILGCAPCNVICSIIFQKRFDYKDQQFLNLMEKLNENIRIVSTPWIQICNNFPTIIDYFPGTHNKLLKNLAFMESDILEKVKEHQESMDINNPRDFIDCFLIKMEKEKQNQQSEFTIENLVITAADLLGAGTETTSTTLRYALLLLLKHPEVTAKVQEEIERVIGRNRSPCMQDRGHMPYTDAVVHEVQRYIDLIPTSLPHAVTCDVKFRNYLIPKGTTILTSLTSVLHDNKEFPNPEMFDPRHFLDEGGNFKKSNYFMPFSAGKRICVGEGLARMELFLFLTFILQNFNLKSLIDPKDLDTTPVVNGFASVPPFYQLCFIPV
How it was run: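 Human CYP2C19 (5nM) with Luciferin-H EGE at 10uM (its KM) in 50mM KPO4 was preincubated with compound for 10 min at 37C. NADPH regeneration started a 60 min 37C reaction. Luciferin was read by luminescence, normalized to 57uM ketoconazole.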

[19] = qHTS Assay for Identification of Small Molecule Agonists for Hypoxia Response Element Signaling Pathway (AID 914; active means well fitted activation curve with a large enough effect in the signal ratio, with a control signal flat, not every such curve was filed as active; the % refers to the signal ratio; further: % of control where 0% means no effect); details: ME-180 (cervical carcinoma) HRE-bla reporter, beta-lactamase ratio, CoCl2, 17 h; stronger effect = higher value
How it was run: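 Cells were plated overnight, pin-dosed with compound in a titration series, co-stimulated with EC50 CoCl2 and incubated 17 hours at 37 degrees Celsius. CCF4 substrate was then loaded, and AC50 values came from the 460nm/530nm ratio.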

[20] = target: Cytochrome P450 3A4 (Homo sapiens) (UniProt P08684); assay: qHTS Assay for Inhibitors and Substrates of Cytochrome P450 3A4 (AID 884); further: on the % scale 0 is the no-effect control and ±100 the full control effect; nearly all actives have a fitted effect of over 50% in size
How it was run: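 Luminescent readout of luciferin produced by CYP3A4 (20 nM) dealkylation of Luciferin-PPXE, 25 uM (its KM). NADPH-driven reaction ran 60 min at RT after 10 min compound preincubation; data scaled to 57 uM ketoconazole as 100% inhibition.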

CN(C)c1ccc2nc3ccc(=[N+](C)C)cc-3sc2c1
inactive: outcome [1] | Potency [2] | outcome [3] | outcome [4] | outcome [5] | outcome [6] | outcome [7] | outcome [8] | caspase-3 activation [9] -0.51% | outcome [10] | outcome [11]

COc1c2occc2cc2ccc(=O)oc12
inactive: outcome [1] | Potency [2] | outcome [3] | outcome [4] | outcome [5] | outcome [6] | outcome [7] | outcome [8] | caspase-3 activation [9] 2.24% | outcome [10] | outcome [11] | Potency [12]

O=c1cc(N2CCOCC2)oc2c(-c3ccccc3)cccc12
inactive: outcome [13] | outcome [14]

Cc1nc2n(c(=O)c1CCN1CCC(c3noc4cc(F)ccc34)CC1)CCCC2
inactive: outcome [13] | outcome [15] | Potency [17] | outcome [18]
active: Potency [16] 7.94 µM

NS(=O)(=O)c1cc(C(=O)O)c(NCc2ccco2)cc1Cl
inactive: outcome [1] | Potency [2] | outcome [3] | outcome [4] | outcome [5] | outcome [6] | outcome [7] | outcome [8] | caspase-3 activation [9] 2.23% | outcome [10] | outcome [11] | Potency [12] | activation [19] -15.7%

CCc1nc(N)nc(N)c1-c1ccc(Cl)cc1
inactive: outcome [1] | outcome [3] | outcome [4] | outcome [5] | outcome [6] | outcome [7] | outcome [8] | outcome [10] | outcome [11] | outcome [15] | outcome [18] | Potency [12]
active: Potency [2] 31.6 µM | caspase-3 activation [9] 101%

Cc1cccc(C#Cc2ccccc2)n1
inactive and 10 µM (active): Potency [15]
inactive and 7.94 µM (active): Potency [18]
inactive: outcome [13] | outcome [14]

NC(=NCc1ccccc1)NC(=O)c1nc(Cl)c(N)nc1N
inactive: outcome [13] | Potency [20] | Potency [12]
active: Potency [16] 5.01 µM

CCCc1cc(=O)[nH]c(=S)[nH]1
inactive: outcome [1] | Potency [2] | outcome [3] | outcome [4] | outcome [5] | outcome [6] | outcome [7] | outcome [8] | caspase-3 activation [9] 1.8% | outcome [10] | outcome [11] | Potency [20] | Potency [18] | Potency [12]

CCN(CC)C(=S)SSC(=S)N(CC)CC
inactive: outcome [13] | outcome [14] | Potency [12]
active: Potency [15] 2.51 µM and 398 nM | Potency [17] 7.08 µM

Cc1cc(O)c2c(c1)C(=O)c1cc(O)cc(O)c1C2=O
active: Potency [15] 3.98 µM | Potency [16] 31.6 µM
inactive: outcome [1] | Potency [2] | outcome [3] | outcome [4] | outcome [5] | outcome [6] | outcome [7] | outcome [8] | caspase-3 activation [9] -8.76% | outcome [10] | outcome [11] | outcome [13]

CC(=O)Nc1ccc(O)cc1
inactive: outcome [1] | Potency [2] | outcome [3] | outcome [4] | outcome [5] | outcome [6] | outcome [7] | outcome [8] | caspase-3 activation [9] -1.09% | outcome [10] | outcome [11] | outcome [15] | outcome [16] | outcome [18]

O=C(O)c1cccnc1Nc1cccc(C(F)(F)F)c1
inactive: outcome [13] | outcome [14] | Potency [16] | Potency [18] | Potency [12]

c1ccc2[nH]c(-c3cscn3)nc2c1
inactive: outcome [1] | Potency [2] | outcome [3] | outcome [4] | outcome [5] | outcome [6] | outcome [7] | outcome [8] | caspase-3 activation [9] -8.39% | outcome [10] | outcome [11] | Potency [12] | activation [19] -2.82%
